Results reported in the supplement of paper PMC10849652.
The full data set covers some 8,800 targets. This sample favours those with a hit. About 0.5% of all pairs of compound and target were hits. Values without a mark were called inactive.

What was measured:
Assay in all cases: log2 fold change, soluble protein after heating vs DMSO (PISA); higher = thermal stabilisation; K562 lysate, 10 uM; active = over 0.2 and 3.5 SD of the protein, either way, in both replicates (recomputed)
nilotinib = compound: Cc1cn(-c2cc(NC(=O)c3ccc(C)c(Nc4nccc(-c5cccnc5)n4)c3)cc(C(F)(F)F)c2)cn1 [nilotinib]
How it was run: (§1)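 K562 pellets were dounce-homogenised in PBS pH 7.4 with 1 mM MgCl2, and the crude extract at 1 mg/mL protein was treated with 10 μM compound for 30 min. Aliquots were heated for 3 min across 48°C-58°C, pooled, and brought to 0.5% NP-40 at 4°C; soluble protein was the supernatant after 21,000xg for 90 min. Soluble protein was quantified by TMTpro 16plex LC-MS/MS with channel sums equalised, and reported as log2 fold change in thermal stability against DMSO controls, with values from duplicates.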

[1] = compound: Cc1nc(Nc2n[nH]c3c2CN(C(=O)N[C@H](CN(C)C)c2ccccc2)C3(C)C)c2sccc2n1
How it was run: as §1

dasatinib = compound: Cc1nc(Nc2ncc(C(=O)Nc3c(C)cccc3Cl)s2)cc(N2CCN(CCO)CC2)n1 [dasatinib]
How it was run: as §1

[2] = compound: Cc1ncc(-c2ccnc(Nc3ccc(S(C)(=O)=O)cc3)n2)n1C(C)C
How it was run: as §1

[3] = compound: Cn1cc(-c2ccc3c(c2)CCN3C(=O)Cc2cccc(C(F)(F)F)c2)c2c(N)ncnc21
How it was run: as §1

quisinostat = compound: Cn1cc(CNCC2CCN(c3ncc(C(=O)NO)cn3)CC2)c2ccccc21 [quisinostat]
How it was run: as §1

tipifarnib = compound: Cn1cncc1[C@@](N)(c1ccc(Cl)cc1)c1ccc2c(c1)c(-c1cccc(Cl)c1)cc(=O)n2C [tipifarnib]
How it was run: as §1

[4] = compound: NC(=O)Nc1cc(-c2cccc(F)c2)sc1C(=O)N[C@H]1CCCNC1
How it was run: as §1

[5] = compound: NC1(c2ccc(-c3nc4ccn5c(=O)[nH]nc5c4cc3-c3ccccc3)cc2)CCC1
How it was run: as §1

[6] = compound: NCC(=O)Nc1ccc(-n2nc(C(F)(F)F)cc2-c2ccc3c(ccc4ccccc43)c2)cc1
How it was run: as §1

vorinostat = compound: O=C(CCCCCCC(=O)Nc1ccccc1)NO [vorinostat]
How it was run: as §1

silmitasertib = compound: O=C(O)c1ccc2c(c1)nc(Nc1cccc(Cl)c1)c1ccncc12 [silmitasertib]
How it was run: as §1

[7] = compound: O=C1NC(=O)C(c2cnc3ccccn23)=C1c1cn2c3c(cc(F)cc13)CN(C(=O)N1CCCCC1)CC2
How it was run: as §1

entospletinib = compound: c1cn2cc(-c3ccc4cn[nH]c4c3)nc(Nc3ccc(N4CCOCC4)cc3)c2n1 [entospletinib]
How it was run: as §1

[8] = compound: NC(=O)c1cnc(N[C@@H]2CCCC[C@@H]2N)nc1Nc1cccc(-n2nccn2)c1
How it was run: as §1

Chain of UniProt Q8N0Z6 (Q8N0Z6 whole entry, looked up): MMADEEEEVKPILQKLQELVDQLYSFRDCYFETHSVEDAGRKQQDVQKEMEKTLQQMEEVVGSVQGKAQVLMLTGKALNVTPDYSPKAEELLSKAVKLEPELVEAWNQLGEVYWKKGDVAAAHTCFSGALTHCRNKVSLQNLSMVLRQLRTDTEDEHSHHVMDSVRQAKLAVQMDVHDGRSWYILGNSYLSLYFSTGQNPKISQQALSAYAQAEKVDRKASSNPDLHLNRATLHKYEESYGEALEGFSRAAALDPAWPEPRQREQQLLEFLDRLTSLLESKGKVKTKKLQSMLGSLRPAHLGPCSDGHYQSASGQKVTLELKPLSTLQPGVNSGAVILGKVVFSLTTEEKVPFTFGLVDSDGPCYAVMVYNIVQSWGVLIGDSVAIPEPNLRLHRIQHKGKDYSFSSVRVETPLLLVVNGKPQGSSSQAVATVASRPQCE
Chain of UniProt Q969Z0 (Q969Z0 whole entry, looked up): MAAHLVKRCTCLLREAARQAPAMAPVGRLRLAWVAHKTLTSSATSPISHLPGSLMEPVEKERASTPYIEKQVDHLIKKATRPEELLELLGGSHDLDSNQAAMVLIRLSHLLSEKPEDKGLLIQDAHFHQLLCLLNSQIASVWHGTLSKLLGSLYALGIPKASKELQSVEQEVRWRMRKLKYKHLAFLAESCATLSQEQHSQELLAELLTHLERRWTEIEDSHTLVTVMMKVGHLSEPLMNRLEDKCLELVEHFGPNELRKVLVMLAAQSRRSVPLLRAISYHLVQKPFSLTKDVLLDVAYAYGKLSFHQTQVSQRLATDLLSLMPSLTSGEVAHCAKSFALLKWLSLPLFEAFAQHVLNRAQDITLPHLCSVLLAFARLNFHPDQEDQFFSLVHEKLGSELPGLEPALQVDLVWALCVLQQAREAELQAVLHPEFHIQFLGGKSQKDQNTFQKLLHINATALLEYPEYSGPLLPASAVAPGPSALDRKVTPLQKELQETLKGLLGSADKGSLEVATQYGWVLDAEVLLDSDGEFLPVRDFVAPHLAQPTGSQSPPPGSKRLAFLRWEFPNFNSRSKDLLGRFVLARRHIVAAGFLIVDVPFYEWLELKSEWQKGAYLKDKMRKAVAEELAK
Chain of UniProt Q9BZL1 (Q9BZL1 whole entry, looked up): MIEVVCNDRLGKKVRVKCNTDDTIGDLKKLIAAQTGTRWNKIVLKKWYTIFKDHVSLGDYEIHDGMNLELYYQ
Chain of UniProt Q9H3M7 (Q9H3M7 whole entry, looked up): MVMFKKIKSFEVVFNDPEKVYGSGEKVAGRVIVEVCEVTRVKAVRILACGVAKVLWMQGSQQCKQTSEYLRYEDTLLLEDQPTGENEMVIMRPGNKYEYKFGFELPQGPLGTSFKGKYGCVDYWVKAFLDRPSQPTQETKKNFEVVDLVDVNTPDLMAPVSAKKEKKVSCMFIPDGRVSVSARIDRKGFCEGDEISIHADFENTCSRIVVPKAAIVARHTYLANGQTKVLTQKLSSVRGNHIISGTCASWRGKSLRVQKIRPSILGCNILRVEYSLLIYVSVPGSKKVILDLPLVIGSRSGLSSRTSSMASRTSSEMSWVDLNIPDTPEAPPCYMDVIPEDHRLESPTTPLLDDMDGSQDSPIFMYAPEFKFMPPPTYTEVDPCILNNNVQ
Chain of UniProt Q8IZ69 (Q8IZ69 whole entry, looked up): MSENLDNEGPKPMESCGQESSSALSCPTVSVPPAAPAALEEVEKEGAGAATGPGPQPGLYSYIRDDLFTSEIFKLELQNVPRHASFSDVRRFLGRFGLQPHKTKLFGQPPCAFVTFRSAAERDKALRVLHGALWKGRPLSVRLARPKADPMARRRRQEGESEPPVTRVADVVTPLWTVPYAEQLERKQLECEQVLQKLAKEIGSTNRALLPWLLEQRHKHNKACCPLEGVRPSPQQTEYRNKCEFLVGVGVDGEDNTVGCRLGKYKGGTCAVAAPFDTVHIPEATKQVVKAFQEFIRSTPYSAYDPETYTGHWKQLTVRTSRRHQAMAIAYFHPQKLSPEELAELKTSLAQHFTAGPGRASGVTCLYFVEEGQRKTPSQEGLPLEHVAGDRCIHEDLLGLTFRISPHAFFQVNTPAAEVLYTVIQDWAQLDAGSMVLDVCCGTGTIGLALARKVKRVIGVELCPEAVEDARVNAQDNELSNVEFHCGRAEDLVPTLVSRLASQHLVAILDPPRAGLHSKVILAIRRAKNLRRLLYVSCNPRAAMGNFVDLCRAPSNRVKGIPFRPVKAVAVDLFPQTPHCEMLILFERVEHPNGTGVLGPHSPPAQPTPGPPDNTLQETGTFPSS
Chain of UniProt Q8NG68 (Q8NG68 whole entry, looked up): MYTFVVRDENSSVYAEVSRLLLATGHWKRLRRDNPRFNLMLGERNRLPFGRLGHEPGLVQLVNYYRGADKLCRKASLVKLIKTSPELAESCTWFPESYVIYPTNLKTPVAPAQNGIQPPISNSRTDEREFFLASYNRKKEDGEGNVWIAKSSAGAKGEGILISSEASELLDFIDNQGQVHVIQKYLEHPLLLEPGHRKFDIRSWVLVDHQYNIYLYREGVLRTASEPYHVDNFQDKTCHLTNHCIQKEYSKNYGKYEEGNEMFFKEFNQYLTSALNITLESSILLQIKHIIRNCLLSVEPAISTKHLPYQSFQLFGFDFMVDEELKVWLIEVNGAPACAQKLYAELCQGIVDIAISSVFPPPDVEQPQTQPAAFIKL
Chain of UniProt Q13769 (Q13769 whole entry, looked up): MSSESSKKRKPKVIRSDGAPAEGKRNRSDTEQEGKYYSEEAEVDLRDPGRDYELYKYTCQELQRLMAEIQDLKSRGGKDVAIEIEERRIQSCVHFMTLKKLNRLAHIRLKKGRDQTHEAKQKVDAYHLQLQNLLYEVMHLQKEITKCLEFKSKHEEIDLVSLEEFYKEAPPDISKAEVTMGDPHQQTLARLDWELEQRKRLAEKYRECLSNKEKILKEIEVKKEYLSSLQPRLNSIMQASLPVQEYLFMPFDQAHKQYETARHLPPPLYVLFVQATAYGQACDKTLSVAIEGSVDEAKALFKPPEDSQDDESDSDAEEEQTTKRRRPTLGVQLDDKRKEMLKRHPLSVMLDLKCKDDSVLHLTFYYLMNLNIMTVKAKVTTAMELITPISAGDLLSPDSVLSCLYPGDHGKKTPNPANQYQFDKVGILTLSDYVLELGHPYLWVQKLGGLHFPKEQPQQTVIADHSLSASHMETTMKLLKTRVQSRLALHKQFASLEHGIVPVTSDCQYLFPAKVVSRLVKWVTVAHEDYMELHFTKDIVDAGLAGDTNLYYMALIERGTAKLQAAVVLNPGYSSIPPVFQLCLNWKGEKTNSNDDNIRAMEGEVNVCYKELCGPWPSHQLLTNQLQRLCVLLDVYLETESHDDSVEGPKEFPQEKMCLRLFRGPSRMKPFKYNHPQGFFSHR
Chain of UniProt Q13885 (Q13885 whole entry, looked up): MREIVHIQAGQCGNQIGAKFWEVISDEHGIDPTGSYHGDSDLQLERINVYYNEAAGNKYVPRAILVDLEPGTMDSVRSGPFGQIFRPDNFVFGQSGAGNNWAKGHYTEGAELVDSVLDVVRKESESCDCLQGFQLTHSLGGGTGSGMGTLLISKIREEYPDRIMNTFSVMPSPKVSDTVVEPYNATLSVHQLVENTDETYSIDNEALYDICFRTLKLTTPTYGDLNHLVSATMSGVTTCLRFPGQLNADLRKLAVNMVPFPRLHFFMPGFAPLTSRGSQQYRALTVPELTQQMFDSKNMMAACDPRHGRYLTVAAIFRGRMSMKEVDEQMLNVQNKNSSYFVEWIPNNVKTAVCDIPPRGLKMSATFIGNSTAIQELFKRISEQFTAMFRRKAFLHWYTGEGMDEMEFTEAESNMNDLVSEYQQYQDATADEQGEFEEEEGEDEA
Chain of UniProt O95801 (O95801 whole entry, looked up): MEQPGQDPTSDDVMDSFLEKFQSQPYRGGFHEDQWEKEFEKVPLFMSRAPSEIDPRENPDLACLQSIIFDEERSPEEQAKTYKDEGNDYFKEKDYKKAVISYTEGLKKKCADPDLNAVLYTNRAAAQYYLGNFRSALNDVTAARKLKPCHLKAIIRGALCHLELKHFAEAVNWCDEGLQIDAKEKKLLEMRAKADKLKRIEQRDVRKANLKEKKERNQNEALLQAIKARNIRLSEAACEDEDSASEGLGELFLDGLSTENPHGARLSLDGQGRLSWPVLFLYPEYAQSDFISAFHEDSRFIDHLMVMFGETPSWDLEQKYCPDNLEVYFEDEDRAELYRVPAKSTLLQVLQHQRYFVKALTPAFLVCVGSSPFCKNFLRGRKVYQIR
Chain of UniProt Q8NDZ6 (Q8NDZ6 whole entry, looked up): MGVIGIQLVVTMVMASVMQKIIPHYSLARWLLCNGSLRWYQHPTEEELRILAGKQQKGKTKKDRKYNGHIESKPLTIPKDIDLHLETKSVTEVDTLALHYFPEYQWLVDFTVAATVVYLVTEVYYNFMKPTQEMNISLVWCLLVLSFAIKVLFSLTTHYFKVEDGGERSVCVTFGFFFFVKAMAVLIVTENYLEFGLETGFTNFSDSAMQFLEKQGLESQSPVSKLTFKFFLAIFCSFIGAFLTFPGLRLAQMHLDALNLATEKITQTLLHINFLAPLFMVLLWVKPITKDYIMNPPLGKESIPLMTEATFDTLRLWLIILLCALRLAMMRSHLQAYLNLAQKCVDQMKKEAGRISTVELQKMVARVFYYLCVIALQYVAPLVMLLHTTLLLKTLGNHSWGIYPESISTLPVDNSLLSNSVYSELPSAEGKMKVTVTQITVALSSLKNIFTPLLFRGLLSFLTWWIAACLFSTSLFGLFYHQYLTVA

Row | Target | log2 fold change (nilotinib) | log2 fold change [1] | log2 fold change (dasatinib) | log2 fold change [2] | log2 fold change [3] | log2 fold change (quisinostat) | log2 fold change (tipifarnib) | log2 fold change [4] | log2 fold change [5] | log2 fold change [6] | log2 fold change (vorinostat) | log2 fold change (silmitasertib) | log2 fold change [7] | log2 fold change (entospletinib) | log2 fold change [8]
1 | TXNIP (UniProt Q9H3M7) | 0.091 | 0.038 | -0.023 | -0.026 | 0.012 | -0.077 | -0.022 | 0.029 | 0.005 | -0.076 | -0.399 (active) | 0.04 | -0.051 | 0.024 | –
2 | TMEM161B (UniProt Q8NDZ6) | 0.419 (active) | -0.014 | – | 0.053 | – | -0.07 | -0.117 | 0.046 | -0.064 | -0.084 | 0.225 | 0 | 0.019 | -0.026 | -0.005
3 | THOC5 (UniProt Q13769) | -0.035 | 0.006 | -0.014 | -0.036 | 0.029 | -0.006 | -0.019 | 0.021 | -0.01 | 0.012 | -0.077 | 0.011 | 0.008 | -0.009 | 0.009
4 | TTL (UniProt Q8NG68) | -0.045 | -0.082 | -0.049 | -0.062 | 0.056 | -0.115 | -0.008 | 0.017 | 0.03 | -0.027 | -0.376 (active) | 0.021 | 0.057 | 0.138 | 0.018
5 | TTC4 (UniProt O95801) | -0.04 | -0.034 | 0.025 | -0.018 | 0.012 | -0.07 | -0.01 | 0.025 | -0.018 | 0.013 | -0.498 (active) | 0.022 | -0.009 | 0 | 0.023
6 | UBL5 (UniProt Q9BZL1) | 0.028 | 0.154 | 0.036 | 0.018 | 0.027 | 0.341 (active) | 0.031 | -0.149 | -0.013 | -0.027 | -0.078 | 0.065 | 0.077 | -0.049 | –
7 | U2AF1L5 (UniProt P0DN76) | -0.033 | 0.061 | -0.012 | 0.077 | 0.026 | – | -0.01 | – | -0.022 | – | -0.363 | -0.069 | – | 0.016 | 0.009
8 | TUBB2A (UniProt Q13885) | -0.005 | -0.002 | -0.049 | -0.02 | -0.001 | -0.035 | 0.009 | 0.043 | 0.007 | 0.034 | -0.759 (active) | 0.016 | -0.004 | -0.012 | 0.003
9 | TBRG4 (UniProt Q969Z0) | -0.016 | -0.03 | -0.035 | 0.007 | 0.059 | 0.004 | -0.006 | 0.038 | 0.019 | 0.017 | -0.238 | 0.034 | 0.008 | 0.042 | 0.022
10 | TTC5 (UniProt Q8N0Z6) | 0.012 | -0.064 | 0 | -0.016 | 0.047 | -0.084 | 0.01 | 0 | 0.001 | -0.003 | -0.257 (active) | -0.029 | -0.018 | 0.051 | -0.007
11 | TRMT2A (UniProt Q8IZ69) | -0.034 | -0.011 | -0.018 | -0.011 | 0.013 | -0.023 | -0.007 | 0.016 | -0.012 | -0.012 | -0.366 (active) | 0.034 | -0.007 | 0.002 | -0.002
